Wnt bcat act: Wnt/beta-catenin pathway activators, primary screen, cell-based, plate reader, single point; Wnt/beta-catenin reporter cell assay, activator; activation, % at 9.35 µM; 300,000 compounds, 1.2% hits; in the data active = activation above about 30%, passing the limit was not always enough;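 also: 0% = neutral control wells and 100% = positive control wells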
esBAF inh: Bmi1 luciferase reporter increase in mESCs, primary screen, esBAF inhibitor project, mouse ES cells, Bmi1 luciferase knock-in, single point; AID 602393, 2012; 24 h; 100% = twice the neutral-well signal; reporter increase, % at 12.5 µM; 350,000 compounds, 2% hits; in the data active = activation above about 40%;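 also: 0% = median of the plate's neutral control wells and 100% = double that signal; a rise in the Bmi1 reporter signal indicates esBAF inhibition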
SMARCA2 activ: SMARCA2 (BRM) function activators, primary screen, cell-based, luminescence, high throughput. activation, % at 9.1 µM. AID 652017, 2013. 370,000 compounds, 1% hits. MG213 cells, MMTV-luciferase reporter, dexamethasone, overnight; in the data active = activation above about 7.8%;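 also: 0% = vehicle wells and 100% = reference activator wells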
HSF-1 act: HSF-1 activators, primary screen, NIH3T3-HGL cells, MG132 stress, luminescence, single point | activation, % at 9 µM | NIH3T3-HGL HSF-1 luciferase reporter, 8 h; 100% = twice DMSO control signal | 300,000 compounds, 1.7% hits;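 active = mean replicate activation of at least 50% with a set share of replicates each reaching 50%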;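 also: 0% = median of the neutral control wells and 100% = twice that signal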
HSF1 inh: HSF1 inhibitors in luciferase reporter cells, primary screen, cell-based, NIH3T3, luminescence | NIH3T3-HGL HSE-luciferase, MG132-induced, luminescence 8 h; hits give low values | activity change, negative = inhibition, % at 7.5 µM (by protocol) | 300,000 compounds, 0.77% hits;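 active = more than half of replicate wells show activity change below -50%, luminescence cut by over half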;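 also: luciferase reports HSF-1 transcriptional activity via heat shock element; 0% = median of DMSO wells and -100% = zero luminescence signal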
MITF act: activators of MITF-driven TRPM1 promoter reporter, primary screen, cell-based, SK-MEL-5, luciferase, single point; AID 588334, 2011; 300,000 compounds, 0.75% hits; SK-MEL-5 TRPM1-promoter luciferase, 24 h; % of positive control, neutral wells = 0; activation, % at 12.5 µM;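 active = mean activation of at least 80% with every replicate also reaching 80%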;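 also: 0% = neutral control wells and 100% = parthenolide positive control wells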
SMARCA2 conf: SMARCA2 (BRM) function activators, confirmation, cell-based, luminescence, triplicate; MG213 cells, MMTV-luciferase with dexamethasone, overnight; MG213 cells expressing E1A, Rb sequestered; DMSO wells 0%, reference activator 100%; shares compounds with SMARCA2 activ; activation, % at 9.1 µM; 3,500 compounds, 30% hits;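 active = activation above its plate's cutoff, the mean activation of tested wells plus 3 SD, cut at about 7.9% in these data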
VP16 Luc act: GAL4-VP16 luciferase reporter activation, counter-screen for SMARCA2 (BRM) activator project, cell-based, pG5luc, luminescence, high throughput; shares compounds with SMARCA2 activ; HEK293 GAL4-VP16 pG5luc reporter; scaled: DMSO wells 0%, SAHA wells 100%; activation, % at 9.1 µM; 3,500 compounds, 41% hits;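 active = activation above the solvent-only control well mean plus 3 SD, averaged across control plates, cut at about 5.2% in these data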
* hit, by the source's call; . = no result shown; ! = not active in a repeat. A selection: hits, their analogues and other compounds. The true share with any hit is near 4.3%.

SMILES	Wnt bcat act	esBAF inh	SMARCA2 activ	HSF-1 act	HSF1 inh	MITF act	SMARCA2 conf	VP16 Luc act
CCN(CC)CCn1c2ccccc2c2nc3ccccc3nc21	3	78*	34*	42	10	.	111*	-1
Cc1ccnc(N2C(=O)c3ccccc3C2=O)c1	-2	-1	-2	-3	-2	-8	.	.
COc1cc2oc3cc(C#Cc4ccc(N)cc4)ccc3c(=O)c2cc1OC	-9	-2	-3	-15	-8	-1	.	.
Cn1c(N)c(C(=O)Nc2ccc3ccccc3c2)sc1=S	.	39	10*	27	21	107*	4	12*
O=C(NN=Cc1ccc2c(c1)OCO2)c1ccccc1	63*	8	11*	.	.	67	8.7*	8.4*
O=C(NCC1CCCO1)C(c1ccncc1)N(Cc1cccs1)C(=O)CN1C(=O)c2ccccc2S1(=O)=O (stereo unspecified)	0	-13	-2	11	1	-11	.	.
NC(=S)COc1ccccc1	0	.	1	11	-7	7	.	.
CN(C)CCNc1cccc2sc3ccc(O)cc3c(=O)c12	5	.	16*	.	.	.	31*	8.4*
COc1cccc(N(CC(=O)N2CCN(C)CC2)S(=O)(=O)c2ccccc2)c1	-2	-10	8.6*	-15	-7	-4	-3	-1
C[C@@H]1CN([C@@H](C)CO)S(=O)(=O)c2ccc(Br)cc2O[C@@H]1CN(C)C	.	-4	.	.	.	.	.	.
COc1ccc(CC2(CO)CCN(S(=O)(=O)c3cccc4cccnc34)CC2)cc1	-2	2	4	8	-1	.	.	.
COc1cccc(/C=N/N2CCOCC2)c1O	20	.	10*	-41	-36	47	4	3
C[C@@H]1CN([C@@H](C)CO)C(=O)c2cc(NC(=O)C3CC3)ccc2O[C@H]1CN(C)C(=O)NC1CCCCC1	.	-2	.	.	.	.	.	.
Cc1ccnc(NC(=O)CCCOc2cc(=O)n(C)c3ccccc23)c1	-1	-5	22*!	29	20	-6	9.1*	0
Cc1ccc(CC(=O)O/N=C(\N)c2cccc([N+](=O)[O-])c2)cc1	4	.	1	.	.	-5	.	.
Cc1ccc(S(=O)(=O)N(C)C[C@H]2Oc3ccc(NC(=O)C4CCCCC4)cc3C(=O)N([C@@H](C)CO)C[C@@H]2C)cc1	.	-9	.	.	.	.	.	.
Cc1c(Cl)cnc(NC(=O)COC(=O)CCc2nc3ccccc3s2)c1Cl	-1	-5	9.3*	-9	1	3	-2	0
Cc1c(Cl)ccc(S(=O)(=O)N2CCN=C2c2ccccc2)c1Cl	.	.	-2	-4	-12	7	.	.
O=C(NC(=S)Nc1cccc(O)c1)c1ccco1	19	15	9.1*	34	6	73	6	7.6*
COc1cc(C(=O)N/N=c2/sc3ccccc3n2C)cc(OC)c1OC	0	.	1	27	10	-11	.	.
Cc1ccc(CCNC(=O)CCS(=O)(=O)c2cc3c(cc2C)NC(=O)CO3)cc1	-1	-7	12*	4	0	.	2	-1
CCOCCCNc1ccc(-c2ccccc2)nn1	14	13	12*	16	12	64	10*	6.1*
CCOCCCNC(=O)/C(C#N)=C/c1ccc([N+](=O)[O-])o1	1	1	12*	45	39	-62	-16	2
